# Measured values: PubChem BioAssay
# Calls of active or inactive are those of the source. Unless noted, how the calls were made is not given here.
# Experiments:
# [1] = compound effects on lung adenocarcinoma cell viability – A549, calcein-AM fluorescence, 48 h, basal, profiling panel (AID 1162); conditions: higher = more signal; further: test concentration not given here
# [2] = compound effects on differentiated 3T3-L1 adipocyte viability – cell-based, 3T3-L1 adipocytes, calcein-AM fluorescence, 48 h, basal, profiling panel (AID 1163); conditions: 3T3-L1 adipocytes viability, higher = more signal; further: test concentration not given here
# [3] = compound effects on hepatocellular carcinoma cell viability – HepG2, calcein-AM fluorescence, 48 h, basal, profiling panel (AID 1164); conditions: higher = more signal; further: test concentration not given here
# [4] = compound effects on multiple myeloma cell viability – MM1S, calcein-AM fluorescence, 48 h, basal, profiling panel (AID 1165); conditions: higher = more signal; further: test concentration not given here
# [5] = calcein-AM signal in unstimulated myeloma cells – cell-based, calcein-AM fluorescence, 48 h, PK04 Diversity Set, profiling panel (AID 1166); conditions: RPMI8226 myeloma viability, higher = more signal;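 further: cells grown under basal conditions without added stimulus; test concentration not given here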
# [6] = JC-1 mitochondrial signal, unstimulated HepG2 cells – cell-based, JC-1 fluorescence, 24 h, 100 nL compound, profiling panel (AID 1167); conditions: HepG2 mitochondrial potential, higher = more signal; further: test concentration not given here
# [7] = JC-1 mitochondrial signal, unstimulated adipocytes – cell-based, JC-1 fluorescence, 3T3-L1 adipocytes, 24 h, 100 nL compound, profiling panel (AID 1168); conditions: JC-1 mitochondrial fluorescence, higher = more signal, called active from +8 up or from −8 down; further: test concentration not given here
# [8] = JC-1 mitochondrial signal, unstimulated myeloma cells – cell-based, JC-1 fluorescence, RPMI8226, 24 h, 100 nL compound, profiling panel (AID 1169); conditions: JC-1 mitochondrial potential fluorescence, higher = more signal; further: test concentration not given here
# [9] = JC-1 mitochondrial signal, unstimulated MM1S myeloma – cell-based, JC-1 fluorescence, 24 h, 100 nL compound, profiling panel (AID 1170); conditions: MM1S mitochondrial potential, higher = more signal; further: test concentration not given here
# [10] = resazurin metabolic signal in A549 cells – cell-based, resazurin fluorescence, 24 h, PK04 Diversity Set, profiling panel (AID 1171); conditions: A549 viability, higher = more signal, called active from +8 up or from −8 down; further: test concentration not given here
# [11] = resazurin metabolic signal in HepG2 cells – cell-based, resazurin fluorescence, 24 h, PK04 Diversity Set, profiling panel (AID 1172); conditions: HepG2 viability, higher = more signal; further: test concentration not given here
# [12] = budding yeast growth changes without added modifier – OD600, strain BY4716, 24 h, basal condition, primary screen (AID 1173); conditions: S. cerevisiae BY4716 growth, OD600, 24 h; higher = more signal, called active from +8 up or from −8 down
# [13] = viability profiling in MM1S myeloma cells – cell-based, resazurin fluorescence, basal, 24 h, PK04 Diversity Set, profiling panel (AID 1174); conditions: higher = more signal, called active from +8 up or from −8 down; further: test concentration not given here
# [14] = molecular target: Dihydroorotate dehydrogenase (quinone), mitochondrial (Plasmodium falciparum (isolate 3D7)) (UniProt Q08210); experiment: inhibition of P. falciparum DHODH – biochemical, C-terminal His tag, absorbance 600 nm, primary screen (AID 1175); conditions: PfDHODH enzyme, DCIP absorbance 600 nm; higher = more signal, called active from +8 up or from −8 down;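 further: recombinant parasite enzyme with a five histidine tag at its C terminus; test concentration not given here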
# [15] = inhibition of PAO1 biofilm formation – strain PAO1, LB-PBS medium, absorbance 600 nm, primary screen (AID 1176); further: test concentration not given here; conditions: P. aeruginosa PAO1 growth/biofilm, A600, 12 h; higher = more signal
# [16] = growth modulation of vineyard yeast isolate – strain RM11-1a, OD600, basal, 24 h, primary screen (AID 1177);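 further: cultures grown under basal conditions with no added stressor; test concentration not given here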; conditions: S. cerevisiae RM11-1a growth, OD600, 24 h; higher = more signal, called active from +8 up or from −8 down
# [17] = growth of efflux-deficient E. coli DRC39 – strain DRC39, OD650, 24 h, E. coli filamentation inducers, primary screen (AID 1178);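 further: growth measured as culture turbidity by optical density at 650 nm; test concentration not given here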; conditions: E. coli DRC39 acrAB, higher = more signal, called active from +8 up or from −8 down
# [18] = growth of efflux-deficient E. coli DRC39 – strain DRC39, OD650, 48 h, E. coli filamentation inducers, primary screen (AID 1179);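 further: screen aims at cell division blockers that make cells filament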; conditions: E. coli DRC39 delta-acrAB growth, higher = more signal, called active from +8 up or from −8 down
# [19] = viability profiling in RPMI8226 myeloma cells – cell-based, resazurin fluorescence, basal, 24 h, PK04 Diversity Set, profiling panel (AID 1180); conditions: higher = more signal;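 further: RPMI8826 multiple myeloma cell line at 5000 cells per well; test concentration not given here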
# [20] = molecular target: E3 ubiquitin-protein ligase XIAP (Homo sapiens) (UniProt P98170); experiment: small molecules binding XIAP protein – biophysical, small-molecule microarray, fluorescence 635 nm, primary screen (AID 1181); conditions: higher = more signal;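 further: score merges 667 nm emission and signal to noise over triplicate slides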
# Sequence of E3 ubiquitin-protein ligase XIAP (Homo sapiens) (P98170 whole entry, looked up): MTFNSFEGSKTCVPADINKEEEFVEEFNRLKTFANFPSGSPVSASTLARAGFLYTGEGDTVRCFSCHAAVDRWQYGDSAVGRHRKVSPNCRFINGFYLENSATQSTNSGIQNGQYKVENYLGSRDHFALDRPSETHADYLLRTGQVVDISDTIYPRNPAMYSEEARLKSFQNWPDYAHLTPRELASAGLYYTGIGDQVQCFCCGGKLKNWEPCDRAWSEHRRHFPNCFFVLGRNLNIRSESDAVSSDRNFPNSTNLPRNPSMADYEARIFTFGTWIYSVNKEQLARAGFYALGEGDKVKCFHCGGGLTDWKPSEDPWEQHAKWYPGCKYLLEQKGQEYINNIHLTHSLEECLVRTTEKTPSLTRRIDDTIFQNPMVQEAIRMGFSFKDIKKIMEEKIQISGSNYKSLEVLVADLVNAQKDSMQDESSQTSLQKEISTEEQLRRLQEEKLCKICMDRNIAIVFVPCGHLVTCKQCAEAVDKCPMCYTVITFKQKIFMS
# Sequence of Dihydroorotate dehydrogenase (quinone), mitochondrial (Plasmodium falciparum (isolate 3D7)) (Q08210 whole entry, looked up): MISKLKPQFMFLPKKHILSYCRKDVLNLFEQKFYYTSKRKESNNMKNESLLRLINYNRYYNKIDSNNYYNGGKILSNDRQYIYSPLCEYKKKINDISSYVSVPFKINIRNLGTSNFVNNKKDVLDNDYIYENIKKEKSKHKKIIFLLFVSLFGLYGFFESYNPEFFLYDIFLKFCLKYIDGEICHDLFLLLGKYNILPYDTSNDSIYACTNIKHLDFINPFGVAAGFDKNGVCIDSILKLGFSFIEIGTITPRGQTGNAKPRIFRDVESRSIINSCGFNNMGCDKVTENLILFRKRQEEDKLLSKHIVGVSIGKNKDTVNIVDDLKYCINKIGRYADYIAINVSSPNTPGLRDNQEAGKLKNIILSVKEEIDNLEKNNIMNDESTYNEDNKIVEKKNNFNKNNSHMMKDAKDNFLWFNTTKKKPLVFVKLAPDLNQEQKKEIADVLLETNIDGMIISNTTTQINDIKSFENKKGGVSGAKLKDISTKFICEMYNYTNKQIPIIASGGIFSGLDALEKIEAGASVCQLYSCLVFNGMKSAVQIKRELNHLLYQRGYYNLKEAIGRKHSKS
SMILES,z-score [1],z-score [2],z-score [3],z-score [4],z-score [5],z-score [6],z-score [7],z-score [8],z-score [9],z-score [10],z-score [11],z-score [12],z-score [13],composite z-score [14],z-score [15],z-score [16],z-score [17],z-score [18],z-score [19],composite z-score [20]
O=C1C2C=CC(C(O)c3ccc(B(O)O)cc3)N(Nc3ccc([N+](=O)[O-])cc3)C2C(=O)N1c1ccccc1 (stereo not given),-2.05,-0.167,-5.4,0.0297,-4.09,-1.66,3.71 (inactive),-0.213,-1.22,0.0312 (inactive),0.0107,-17.3 (active),-0.307 (inactive),-3.05 (inactive),0.188 (inactive),-22.9 (active),-1.01 (inactive),-0.657 (inactive),-0.423,0.0823
O=C1c2ccccc2[C@](Cc2ccccc2I)(C(=O)O)[C@H](c2ccc(CO)cc2)N1Cc1ccccc1C(F)(F)F,-0.26,-0.24,0.458,-1.58,-2.58,-0.51,-0.476 (inactive),-0.832,-0.478,0.427 (inactive),1.02,-0.874 (inactive),0.283 (inactive),0.833 (inactive),-0.0528 (inactive),0.893 (inactive),-0.0217 (inactive),-0.0555 (inactive),0.0019,0.12
COc1ccc(C(=O)Nc2cccc(CN3C(=O)[C@@]4(O[C@@H](CCn5cc([C@H](O)c6ccccc6)nn5)[C@H]([Si](C)(C)c5ccc(OC)cc5)[C@H]4C)c4ccccc43)c2)cc1,-0.311,0.0953,-3.44,-2.63,-3.6,-2.16,-0.694 (inactive),-1.03,-2.24,-1.88 (inactive),-2.55,-1.74 (inactive),-6.53 (inactive),-0.0516 (inactive),1.38 (inactive),0.588 (inactive),0.259 (inactive),-0.237 (inactive),-6.13,-0.0228
CC(=O)NCCCC[C@@H]1NC(=O)[C@@H]2C[C@H](C(=O)NCCCCCC[N+](C)(C)C)[C@H](c3cccc(OCCO)c3)N2C1=O,-0.339,-0.547,-0.231,-0.241,0.397,-1.51,-0.0349 (inactive),0.226,-0.12,0.481 (inactive),-0.29,1.05 (inactive),-0.147 (inactive),-0.908 (inactive),0.118 (inactive),1.44 (inactive),-0.119 (inactive),-0.42 (inactive),-0.536,-0.36
O=C1C2C=CC(C(O)c3ccccn3)N(Nc3ccccc3F)C2C(=O)N1c1ccccc1 (stereo not given),-0.922,-1.12,1.04,-0.211,-0.217,-0.793,0.608 (inactive),-0.196,-0.541,-0.52 (inactive),0.248,-0.166 (inactive),-0.497 (inactive),0.761 (inactive),0.378 (inactive),-0.0396 (inactive),-0.628 (inactive),0.292 (inactive),-0.0768,0.0521
O=C1OCCC=C[C@H]2OC34C=CCN(c5ccc6ccccc6c5)C(=O)[C@H]3N(CCCCCCO)C(=O)[C@@H]4C12 (stereo not given in full),0.705,-0.488,0.461,1.1,0.734,1.3,0.0246 (inactive),-0.00773,-0.456,0.866 (inactive),0.523,-0.546 (inactive),-0.0449 (inactive),0.401 (inactive),-0.497 (inactive),0.522 (inactive),0.982 (inactive),1.29 (inactive),0.868,-0.0953
COc1ccc([Si](C)(C)[C@H]2[C@H](CC(=O)N3CCC[C@H]3CO)O[C@@]3(C(=O)N(c4ccccc4)c4ccccc43)[C@@H]2C)cc1,1.35,0.42,0.628,1.63,0.912,2.53,-0.667 (inactive),0.421,-0.947,1.63 (inactive),1.75,-2.26 (inactive),1.55 (inactive),0.0873 (inactive),0.826 (inactive),-1.81 (inactive),1.21 (inactive),1.49 (inactive),0.843,-0.167
COc1ccc(C#Cc2ccc3c(c2)[C@]2(C(=O)N3)[C@H](C(=O)N3CCN(c4ncccn4)CC3)[C@H]3C(=O)O[C@H](c4ccccc4)[C@H](c4ccccc4)N3[C@@H]2c2ccc(O)cc2)cc1,-0.125,0.583,0.804,-0.156,-0.404,-1.11,1.08 (inactive),-0.899,-0.427,-0.164 (inactive),-0.795,0.21 (inactive),0.0492 (inactive),-3.34 (inactive),0.999 (inactive),0.881 (inactive),-0.423 (inactive),0.182 (inactive),0.225,-0.0149
CCOC(=O)N1C(c2ccc(OCCCO)cc2)=NC(C(=O)OC)N1C(=O)OCC (stereo not given),-0.481,0.69,0.21,0.487,0.732,-0.231,0.68 (inactive),-1.24,0.0773,0.352 (inactive),0.33,-0.445 (inactive),0.715 (inactive),-0.294 (inactive),-0.565 (inactive),-1.08 (inactive),0.857 (inactive),1.52 (inactive),0.96,0.0707
COCCOC(=O)N1C(=O)[C@@]2(c3cc(C#CC4=CCCCC4)ccc31)[C@H](C(=O)N1CCN(c3ncccn3)CC1)[C@H]1C(=O)O[C@H](c3ccccc3)[C@H](c3ccccc3)N1[C@@H]2c1ccc(OCCO)cc1,-0.167,0.937,-0.247,-1.05,-0.812,-0.203,1.59 (inactive),-0.606,-0.822,0.532 (inactive),0.156,1.31 (inactive),0.162 (inactive),-0.204 (inactive),3.13 (inactive),1.69 (inactive),0.208 (inactive),-0.564 (inactive),-0.147,-0.0389
CC(c1ccccc1)C(O)C1C=CC2C(=O)N(Cc3ccccc3)C(=O)C2N1n1cnnc1 (stereo not given),-0.313,0.0487,-0.547,-0.0399,-0.751,0.203,-0.884 (inactive),-0.107,-0.526,-0.694 (inactive),-0.69,-6.59 (inactive),-0.652 (inactive),0.381 (inactive),0.492 (inactive),0.263 (inactive),-0.491 (inactive),-2.39 (inactive),-0.161,0.456
C#C[C@H](O[Si](C#CCCCCCC)(C(C)C)C(C)C)c1ccccc1,0.303,0.102,-0.616,0.665,0.528,0.0244,-0.324 (inactive),0.179,-0.772,0.815 (inactive),0.465,0.0181 (inactive),0.221 (inactive),-0.719 (inactive),-0.984 (inactive),-0.0669 (inactive),0.0687 (inactive),0.577 (inactive),0.783,0.0406
CN(C)CCCCCCNC(=O)[C@@H]1C[C@@H]2C(=O)NCC(=O)N2[C@@H]1c1cccc(OCCO)c1,-0.129,-0.215,-0.225,0.0864,1.45,-0.305,-0.0086 (inactive),-0.12,-0.659,-0.427 (inactive),-0.358,-0.531 (inactive),-0.578 (inactive),-1.08 (inactive),0.0067 (inactive),0.536 (inactive),0.757 (inactive),0.614 (inactive),-1.12,0.0043
O=C(NCC(O)CO)[C@]1(CCS(=O)(=O)c2ccccc2)N=C(c2ccc(OCCCO)cc2)O[C@@H]1c1ccccc1 (stereo not given in full),-0.206,-0.13,-0.635,-0.37,-0.33,0.22,-1.3 (inactive),-0.213,-0.824,0.562 (inactive),-0.015,0.53 (inactive),-0.57 (inactive),-0.162 (inactive),0.193 (inactive),-0.702 (inactive),-0.0686 (inactive),-0.276 (inactive),0.0882,-0.0203
Cn1c2c(c3ccccc31)C(=O)C1NC2C=CC1(C)C(=O)OCc1ccccc1 (stereo not given),-0.618,-0.0704,0.583,-0.175,0.0208,0.603,-1.65 (inactive),-0.0327,0.426,-0.078 (inactive),0.0885,0.272 (inactive),-1.35 (inactive),-0.296 (inactive),-0.253 (inactive),-0.128 (inactive),-1.33 (inactive),-1.06 (inactive),-1.2,0.0546
C[N+](C)(C)CCCC[C@@H]1NC(=O)[C@H]2C[C@@H](C(=O)O)[C@@H](c3cccc(OCCO)c3)N2C1=O,0.244,-0.552,0.438,0.797,0.91,2.37,-0.448 (inactive),-0.741,-0.631,-0.141 (inactive),0.352,-1.32 (inactive),0.644 (inactive),0.16 (inactive),0.0751 (inactive),-0.625 (inactive),0.406 (inactive),0.871 (inactive),0.773,0.353
CCCCN1CC=CC23O[C@@H]4/C=C\CCCOC(=O)C4[C@H]2C(=O)N(C(C)CO)[C@@H]3C1=O (stereo not given in full),-0.455,-0.455,-0.564,0.35,1.4,0.698,0.0147 (inactive),-0.546,-1.11,-0.249 (inactive),-0.901,-0.138 (inactive),0.196 (inactive),-0.415 (inactive),-0.857 (inactive),0.429 (inactive),0.742 (inactive),0.738 (inactive),0.442,-0.157
CO[C@H]1O[C@H](CO)[C@@H](OC(=O)Nc2ccccc2-c2ccccc2)[C@H](OC(=O)Nc2ccccc2-c2ccccc2)[C@H]1OC(=O)Nc1ccccc1-c1ccccc1,-1.46,1.22,-1.31,-1.4,-1.44,-0.0136,0.908 (inactive),-0.87,0.116,-2.56 (inactive),-1.04,1.95 (inactive),-1.6 (inactive),-0.236 (inactive),1.45 (inactive),4.43 (inactive),0.494 (inactive),-0.0039 (inactive),-1.6,1.26
